# In PubChem BioAssay (EPA / NIEHS):
# Inconclusive results are not listed. Calls of active or inactive are those of the source. The calls were made as follows, unless noted: active = hit-call score of the fitted dose curve at least 0.9, where 1 is the maximum; inactive = score below 0.9.
# What was measured:
# [1] = CCTE_Shafer_MEA_acute_burst_number: CCTE's Neural Acute Assay for Single-Electrode Bursts, Shafer Lab (AID 2284013)
# Method in brief: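 Burst totals were derived with adaptive spike detection (8x rms threshold) on filtered signals from rat cortical cultures; change relative to pre-treatment baseline after 40-min compound exposure (0.03-40 uM) was fitted in the negative direction against DMSO.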
# [2] = CCTE_Shafer_MEA_acute_burst_duration_mean: CCTE's Neural Acute Assay for Mean Burst Duration, Shafer Lab (AID 2284014);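 also: hits are decreases in mean burst duration relative to DMSO controls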
# Method in brief: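 Acute exposure of mature rat cortical networks (DIV 13 or 15) grown on microelectrode arrays to 0.03-40 uM compound. Mean burst duration compared with the 40-min pre-dose baseline over a 40-min post-dose recording at 37 C.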
# [3] = CCTE_Shafer_MEA_acute_per_burst_spike_number_mean: CCTE's Neural Acute Assay for Average Number of Spikes Per Burst, Shafer Lab (AID 2284015);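 also: hits are decreases in mean spikes per burst versus baseline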
# Method in brief: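 Rat primary cortical neurons on 48-well MEAs (DIV 13 or 15) were treated with 0.03-40 uM compound at 37 C. Mean spikes per burst over 40 min were recorded before and after exposure and expressed as percent change from baseline, relative to DMSO.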
# [4] = CCTE_Shafer_MEA_acute_interburst_interval_mean: CCTE's Neural Acute Assay for Mean Interburst Interval, Shafer Lab (AID 2284016);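 also: percent change of mean interburst interval versus each well's own pre-dose baseline; curves fitted for decrease in interburst interval relative to DMSO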
# Method in brief: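 Rat primary cortical neurons on 48-well MEAs at DIV 13 or 15 were exposed acutely to 0.03-40 uM. Spikes detected at 8x rms noise, 37 C. Mean interburst interval from 40 min recordings expressed as percent change from 40 min pre-treatment baseline.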
# [5] = CCTE_Shafer_MEA_acute_burst_percentage_mean: CCTE's Neural Acute Assay for Percentage of Spikes in a Burst, Shafer Lab (AID 2284017)
# Method in brief: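 Primary rat cortical neurons on 48-well MEA plates, treated on DIV 13 or 15 at 0.03-40 uM. Spikes detected at 8x rms noise at 37C; percent change from 40-min baseline to 40-min post-dose recording, fitted versus DMSO.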
# [6] = CCTE_Shafer_MEA_acute_burst_percentage_std: CCTE's Neural Acute Assay for Standard Deviation of Burst Percentage, Shafer Lab (AID 2284018);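 also: fitted in the negative direction so actives lower burst percentage SD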
# Method in brief: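 Primary rat cortical neurons on 16-electrode MEA wells were recorded 40 min at baseline (DIV 13 or 15), then 40 min after compound (0.03-40 uM), at 37 C. Well value is SD across electrodes of spikes-in-bursts/total spikes; endpoint is percent change, DMSO-referenced.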
# [7] = CCTE_Shafer_MEA_acute_per_network_burst_spike_number_std: CCTE's Neural Acute Assay for Standard Deviation of Number of Spikes in a Network Burst, Shafer Lab (AID 2284020);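 also: fitted for decrease in spike-number SD versus DMSO so actives lower it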
# Method in brief: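 Acute MEA exposure, rat cortical neurons, 0.03-40 uM. Per-well % change versus own baseline; DMSO as negative control.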
# [8] = CCTE_Shafer_MEA_acute_per_network_burst_electrodes_number_mean: CCTE's Neural Acute Assay for Mean Number of Electrodes in a Network Burst, Shafer Lab (AID 2284021);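 also: curves fitted for decreases only so hits reduce electrodes per burst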
# Method in brief: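 Rat primary cortical neurons on 16-electrode MEA wells were recorded 40 min at baseline on DIV 13 or 15, then 40 min after compound (0.03-40 uM), at 37 C. Value is percent change per well, fitted in loss direction versus DMSO.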
# [9] = CCTE_Shafer_MEA_acute_network_burst_percentage: CCTE's Neural Acute Assay for Percentage of Network Bursts, Shafer Lab (AID 2284022);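 also: curves fitted for loss so actives lower network burst percentage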
# Method in brief: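 Primary rat cortical neurons on 16-electrode MEA wells, treated on DIV 13 or 15 with compound (0.03-40 uM); 40-min baseline and 40-min post-exposure recordings at 37 C. Value is percent change in spikes within network bursts versus baseline, DMSO negative control.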
# [10] = CCTE_Shafer_MEA_acute_cross_correlation_area: CCTE's Neural Acute Assay for Area of Cross Correlation, Shafer Lab (AID 2284024);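 also: area under pooled inter-electrode spike cross-correlation near zero lag as percent change from own baseline; curves fitted for loss of cross-correlation area so actives lower synchrony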
# Method in brief: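 Primary rat cortical neurons on 48-well MEA plates (16 electrodes/well) were recorded 40 min at baseline on DIV 13 or 15, then 40 min with compound (0.03-40 uM) at 37 C; cross-correlation area expressed as percent change from baseline.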
# [11] = CCTE_Harrill_HTTr_Viability_MCF7: CCTE's 6-hour Cell Viability Assessment for the High-Throughput Transcriptomics (HTTr) Platform, in MCF-7 cells cultured in DMEM + 10% fetal bovine serum, Harrill Lab (AID 2284010)
# Method in brief: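 Propidium iodide exclusion, imaged by high-content analysis, gauged viability after a six-hour exposure across eight concentrations. Cells were MCF-7 grown in DMEM with 10% fetal bovine serum; fits run in both directions against DMSO.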
# [12] = CCTE_Harrill_HTTr_CellCount_MCF7: CCTE's Cell Proliferation Assessment for the High-Throughput Transcriptomics (HTTr) Platform, Harrill Lab (AID 2284012; active = hit-call score of the fitted dose curve at least 0.9, where 1 is the maximum;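 also: cells exposed to compound for six hours; intended direction is loss of nuclei count meaning fewer cells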)
# Method in brief: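 Cell count from high-content imaging of Hoechst-labeled nuclei serves as viability/growth readout. Chemicals were applied to MCF-7 cells in eight concentrations for six hours, with fitting in both directions relative to DMSO.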
# [13] = target: Estrogen receptor (Homo sapiens) (UniProt P03372); assay: CCTE_Deisenroth_AIME_96WELL_LUC_Active: CCTE's 96-well Estrogen Receptor Transactivation Assay with AIME metabolic competence (ERTA luciferase; metabolism positive), Deisenroth Lab (AID 2284023; active = hit-call score of the fitted dose curve at least 0.9, where 1 is the maximum)
# Sequence of Estrogen receptor (Homo sapiens) (P03372 whole entry, looked up): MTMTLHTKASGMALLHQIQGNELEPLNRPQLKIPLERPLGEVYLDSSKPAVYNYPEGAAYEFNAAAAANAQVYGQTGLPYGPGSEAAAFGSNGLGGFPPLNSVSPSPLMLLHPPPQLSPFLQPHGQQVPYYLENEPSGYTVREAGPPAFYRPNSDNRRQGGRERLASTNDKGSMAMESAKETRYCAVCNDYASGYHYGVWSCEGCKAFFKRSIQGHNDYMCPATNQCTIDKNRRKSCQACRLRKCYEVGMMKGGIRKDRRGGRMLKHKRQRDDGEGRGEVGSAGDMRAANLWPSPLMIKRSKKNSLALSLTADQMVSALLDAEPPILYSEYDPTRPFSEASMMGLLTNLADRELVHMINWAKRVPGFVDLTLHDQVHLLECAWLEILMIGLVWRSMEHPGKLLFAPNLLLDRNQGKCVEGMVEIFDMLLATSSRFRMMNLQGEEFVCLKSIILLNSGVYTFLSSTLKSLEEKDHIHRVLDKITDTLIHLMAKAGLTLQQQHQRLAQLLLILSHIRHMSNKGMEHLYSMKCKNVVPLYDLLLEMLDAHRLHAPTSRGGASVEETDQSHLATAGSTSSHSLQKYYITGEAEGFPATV
# Method in brief: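 Metabolism-positive mode: induced rat hepatic S9 in alginate microspheres conditions test solutions (0.002 - 200 uM, 10 points) for 2 hours. VM7Luc4E2 ER luciferase reporter cells then exposed 24 h; positive-direction fit against 17beta-estradiol, n=4 typical.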
compound,measurement,setting,value
O=C(c1ccc(O)cc1)c1ccc(O)cc1O,outcome,[1],inactive
same,outcome,[2],inactive
same,outcome,[3],inactive
same,AC50,[4],15 µM (active)
same,outcome,[5],inactive
same,outcome,[6],inactive
same,outcome,[7],inactive
same,outcome,[8],inactive
same,outcome,[9],inactive
same,outcome,[10],inactive
CC1(C)O[C@@H]2C[C@H]3[C@@H]4C[C@H](F)C5=CC(=O)CC[C@]5(C)[C@H]4[C@@H](O)C[C@]3(C)[C@]2(C(=O)CO)O1,outcome,[11],inactive
same,outcome,[12],inactive
CC1(C)O[C@@H]2C[C@H]3[C@@H]4C[C@H](F)C5=CC(=O)C=C[C@]5(C)[C@@]4(F)[C@@H](O)C[C@]3(C)[C@]2(C(=O)CO)O1,outcome,[11],inactive
same,outcome,[12],inactive
O=C(Nc1ccccc1)c1ccccc1O,outcome,[11],inactive
same,outcome,[12],inactive
NC(=O)OCC(COC(N)=O)c1ccccc1,outcome,[11],inactive
same,outcome,[12],inactive
CCN(Cc1cccc(S(=O)(=O)O)c1)c1ccc(C(=C2C=CC(=[N+](CC)Cc3cccc(S(=O)(=O)[O-])c3)C=C2)c2ccccc2)cc1,outcome,[11],inactive
same,outcome,[12],inactive
CC(C)(C)c1ccc(OC(=O)c2ccccc2O)cc1,AC50,[13],17.8 µM (active)
CC(=O)[C@H]1[C@H](C#N)C[C@H]2[C@@H]3CC=C4C[C@@H](O)CC[C@]4(C)[C@H]3CC[C@@]21C,outcome,[11],inactive
same,outcome,[12],inactive
CCO[Si](C)(OCC)OCC,outcome,[1],inactive
same,outcome,[2],inactive
same,outcome,[3],inactive
same,outcome,[4],inactive
same,outcome,[5],inactive
same,outcome,[6],inactive
same,outcome,[7],inactive
same,outcome,[8],inactive
same,outcome,[9],inactive
same,outcome,[10],inactive
COc1ccc(-c2coc3cc(O)ccc3c2=O)cc1,outcome,[11],inactive
same,outcome,[12],inactive
same,AC50,[13],6.69 µM (active)
C[C@]12CCC(=O)C=C1CC[C@@H]1[C@@H]2C(=O)C[C@@]2(C)[C@H]1CC[C@]2(O)C(=O)CO,outcome,[11],inactive
same,outcome,[12],inactive
CCCCC(CC)COCC1CO1 (stereo not drawn),outcome,[1],inactive
same,outcome,[2],inactive
same,outcome,[3],inactive
same,outcome,[4],inactive
same,outcome,[5],inactive
same,outcome,[6],inactive
same,outcome,[7],inactive
same,outcome,[8],inactive
same,outcome,[9],inactive
same,outcome,[10],inactive
